Where “and” joins values, the source holds several entries; their conditions need not be identical. Identical values can stand only once. Results filed as inconclusive are left out. Calls of active or inactive are those of the source. Calls follow the shape of the dose curve; as a rule, active = well fitted curve in the direction sought with a large enough effect in the repeat runs; inconclusive = weak or mixed curves; inactive = no such curve, though single readings can be large; an effect the other way counts as inactive or inconclusive.
What was measured:
[1] = qHTS RealTime-Glo MT Cell Viability Assay in HepG2 cells - 40 hour (AID 1224870); settings: RealTime-Glo luminescence; series mostly up to 76.8 µM; also: nearly all actives have a fitted effect of over 50% in size
In short: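 HepG2 cells mixed with RealTime-Glo MT reagents (NanoLuc plus cell-permeant prosubstrate) were seeded at 600 cells/well, incubated 5 h at 37 C/5% CO2, then pinned with compounds in DMSO; nonlytic luminescence tracked viability during 40 h treatment.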

[2] = A CellTox Green Cytotoxicity Assay to monitor cytotoxicity in HEK293 cells - 40 hour (AID 1224871); settings: CellTox Green fluorescence; series mostly up to 76.8 µM; also: nearly all actives have a fitted effect of over 45% in size
In short: (§1)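 HEK293 cells premixed with CellTox Green dye were seeded at 600 cells/well and left 5 h at 37 C/5% CO2 before pin transfer of 23 nL compound in DMSO. Fluorescence from dye bound to dead-cell DNA was read during 40 h treatment.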

[3] = qHTS RealTime-Glo MT Cell Viability Assay in HEK293 cells - 16 hour (AID 1224872); settings: RealTime-Glo luminescence; series mostly up to 76.8 µM; also: top concentration of the series differs between compounds; nearly all actives have a fitted effect of over 50% in size
In short: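 Quantitative high-throughput screen of the Tox21 10K library in HEK293: cells and RealTime-Glo reagents plated together, compound added at 5 h, luminescence monitored through 40 h at 37 C.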

[4] = qHTS RealTime-Glo MT Cell Viability Assay in HEK293 cells - 40 hour (AID 1224874); settings: RealTime-Glo luminescence; max response: hits give low values; also: nearly all actives have a fitted effect of over 50% in size
In short: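 HEK293 cells mixed with RealTime-Glo reagents (NanoLuc plus cell-permeant prosubstrate) at 600 cells/well, preincubated 5 h at 37 C/5% CO2, then given 23 nL compound in DMSO. Nonlytic luminescence from viable cells was read at 0, 8, 16, 24, 32 and 40 h.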

[5] = A CellTox Green Cytotoxicity Assay to monitor cytotoxicity in HEK293 cells - 24 hour (AID 1224875); settings: CellTox Green fluorescence; series mostly up to 76.8 µM; also: nearly all actives have a fitted effect of over 45% in size
In short: as §1

[6] = A CellTox Green Cytotoxicity Assay to monitor cytotoxicity in HepG2 cells - 16 hour (AID 1224876); settings: CellTox Green fluorescence; series mostly up to 76.8 µM; also: nearly all actives have a fitted effect of over 45% in size
In short: (§2)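 HepG2 cells were seeded together with the CellTox Green dye at 600 cells/well, left 5 h at 37 C/5% CO2, then given compounds in DMSO. Fluorescence from dye bound to dead-cell DNA was read repeatedly over 40 h of treatment at 37 C.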

[7] = qHTS RealTime-Glo MT Cell Viability Assay in HepG2 cells - 32 hour (AID 1224877); settings: RealTime-Glo luminescence; series mostly up to 76.8 µM; also: nearly all actives have a fitted effect of over 55% in size
In short: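 Compound treatment began 5 h after plating HepG2 cells (600/well) with NanoLuc luciferase and prosubstrate. Plates stayed at 37 C for 40 h; luminescence was captured at six time points, 0 h through 40 h.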

[8] = A CellTox Green Cytotoxicity Assay to monitor cytotoxicity in HepG2 cells - 24 hour (AID 1224878); settings: CellTox Green fluorescence; series mostly up to 76.8 µM; also: nearly all actives have a fitted effect of over 45% in size
In short: as §2

[9] = A CellTox Green Cytotoxicity Assay to monitor cytotoxicity in HepG2 cells - 40 hour (AID 1224879); settings: CellTox Green fluorescence; series mostly up to 76.8 µM; also: nearly all actives have a fitted effect of over 40% in size
In short: as §2
% is scaled to controls: 0 for no effect and ±100 for the full control effect.

O=C(O)Cc1ccccc1
inactive: outcome [1] | Potency [2] | outcome [3] | max response [4] 21.7% and 3.56% | Potency [5] | Potency [6] | outcome [7] | Potency [8] | Potency [9]

CC[N+](=O)[O-]
inactive: outcome [1] | Potency [2] | outcome [3] | max response [4] 7.02% and 16.9% | Potency [5] | Potency [6] | outcome [7] | Potency [8] | Potency [9]

N#Cc1cccc(C#N)c1
inactive: outcome [1] | Potency [2] | outcome [3] | max response [4] 2.43% and 3.42% | Potency [5] | Potency [6] | outcome [7] | Potency [8] | Potency [9]

ClCCOCCCl
inactive: outcome [1] | Potency [2] | outcome [3] | max response [4] -3.17% and -5.17% | Potency [5] | Potency [6] | outcome [7] | Potency [8] | Potency [9]

CN(C)C(=O)Cl
inactive: outcome [1] | Potency [2] | outcome [3] | max response [4] 1.46% and 5.01% | Potency [5] | Potency [6] | outcome [7] | Potency [8] | Potency [9]

CNC(=O)O/N=C/C(C)(C)S(C)=O (stereo not drawn)
inactive: outcome [1] | Potency [2] | outcome [3] | max response [4] 16.8% and -17.7% | Potency [5] | Potency [6] | outcome [7] | Potency [8] | Potency [9]

Cc1ccc(N=C=O)cc1N=C=O
inactive: outcome [1] | Potency [2] | outcome [3] | max response [4] 7.57% and -22.1% | Potency [5] | Potency [6] | outcome [7] | Potency [8] | Potency [9]

O=[N+]([O-])c1cc([As](=O)(O)O)ccc1O
inactive: outcome [1] | Potency [2] | outcome [3] | max response [4] 6.64% and -3.36% and 2.24% | Potency [5] | Potency [6] | outcome [7] | Potency [8] | Potency [9]

C=C(C)C(=O)OCC(CC)CCCC (stereo not drawn)
inactive: outcome [1] | Potency [2] | outcome [3] | max response [4] 1.51% | Potency [5] | Potency [6] | outcome [7] | Potency [8] | Potency [9]

COc1nc(NC(C)C)nc(NC(C)C)n1
inactive: outcome [1] | Potency [2] | outcome [3] | max response [4] -0.66% and 0.377% | Potency [5] | Potency [6] | outcome [7] | Potency [8] | Potency [9]

CCOc1ccc(N)cc1
inactive: outcome [1] | Potency [2] | outcome [3] | max response [4] 2.16% and -1.88% | Potency [5] | Potency [6] | outcome [7] | Potency [8] | Potency [9]

CNC(=O)Oc1cccc2ccccc12
inactive: outcome [1] | Potency [2] | outcome [3] | max response [4] -29.1% and -20.7% and -13.7% | Potency [5] | Potency [6] | outcome [7] | Potency [8] | Potency [9]

Reference: PubChem BioAssay (Tox21)
